Experimental data as given in the supplement of paper PMC12067093, “Discovery and optimisation of a covalent ligand for TRIM25 and its application to targeted protein ubiquitination” (Chemical Science, 2025).
Targets with the largest changes are over-represented here; the source holds about 21,000 in all.

Compound: Cc1cc(ccc1-c1ccccc1)C(=O)N1CCCN(CC1)C(=O)CCl [compound 10]
Experiment: probe-labelled cysteine peptide fold change vs DMSO (competition) (log2 fold change); higher = less target engagement (more negative = stronger competition)
Conditions: THP-1, incubation time: 4 h
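Note: competitive profiling in live THP-1 cells: cysteine peptides tagged with an iodoacetamide desthiobiotin (IA-DTB) probe, intensity after compound treatment relative to DMSO-treated cells.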

Sequence of UniProt Q8N1G2 (Q8N1G2 whole entry, looked up): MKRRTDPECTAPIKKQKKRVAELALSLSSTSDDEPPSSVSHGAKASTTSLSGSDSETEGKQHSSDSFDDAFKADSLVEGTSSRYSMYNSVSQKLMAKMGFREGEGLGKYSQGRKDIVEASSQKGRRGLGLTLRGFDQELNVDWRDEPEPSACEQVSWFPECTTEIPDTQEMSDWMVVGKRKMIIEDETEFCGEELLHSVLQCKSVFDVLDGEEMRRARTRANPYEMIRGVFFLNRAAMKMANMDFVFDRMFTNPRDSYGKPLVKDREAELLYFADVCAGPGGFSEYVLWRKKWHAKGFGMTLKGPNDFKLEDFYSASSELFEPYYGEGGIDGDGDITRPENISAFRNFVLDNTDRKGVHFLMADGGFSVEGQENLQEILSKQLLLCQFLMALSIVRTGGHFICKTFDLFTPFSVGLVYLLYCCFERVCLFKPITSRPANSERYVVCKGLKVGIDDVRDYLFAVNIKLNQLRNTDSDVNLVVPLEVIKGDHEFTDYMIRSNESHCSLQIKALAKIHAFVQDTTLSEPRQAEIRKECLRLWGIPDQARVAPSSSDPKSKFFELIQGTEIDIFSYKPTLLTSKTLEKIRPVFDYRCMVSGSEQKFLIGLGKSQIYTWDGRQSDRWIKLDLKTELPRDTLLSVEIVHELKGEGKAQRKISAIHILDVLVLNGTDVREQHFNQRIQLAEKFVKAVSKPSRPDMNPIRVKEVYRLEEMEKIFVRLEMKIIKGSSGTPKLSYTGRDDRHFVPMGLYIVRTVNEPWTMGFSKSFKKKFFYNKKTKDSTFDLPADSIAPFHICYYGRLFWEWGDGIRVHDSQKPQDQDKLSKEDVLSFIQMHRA
Sequence of UniProt P55060 (P55060 whole entry, looked up): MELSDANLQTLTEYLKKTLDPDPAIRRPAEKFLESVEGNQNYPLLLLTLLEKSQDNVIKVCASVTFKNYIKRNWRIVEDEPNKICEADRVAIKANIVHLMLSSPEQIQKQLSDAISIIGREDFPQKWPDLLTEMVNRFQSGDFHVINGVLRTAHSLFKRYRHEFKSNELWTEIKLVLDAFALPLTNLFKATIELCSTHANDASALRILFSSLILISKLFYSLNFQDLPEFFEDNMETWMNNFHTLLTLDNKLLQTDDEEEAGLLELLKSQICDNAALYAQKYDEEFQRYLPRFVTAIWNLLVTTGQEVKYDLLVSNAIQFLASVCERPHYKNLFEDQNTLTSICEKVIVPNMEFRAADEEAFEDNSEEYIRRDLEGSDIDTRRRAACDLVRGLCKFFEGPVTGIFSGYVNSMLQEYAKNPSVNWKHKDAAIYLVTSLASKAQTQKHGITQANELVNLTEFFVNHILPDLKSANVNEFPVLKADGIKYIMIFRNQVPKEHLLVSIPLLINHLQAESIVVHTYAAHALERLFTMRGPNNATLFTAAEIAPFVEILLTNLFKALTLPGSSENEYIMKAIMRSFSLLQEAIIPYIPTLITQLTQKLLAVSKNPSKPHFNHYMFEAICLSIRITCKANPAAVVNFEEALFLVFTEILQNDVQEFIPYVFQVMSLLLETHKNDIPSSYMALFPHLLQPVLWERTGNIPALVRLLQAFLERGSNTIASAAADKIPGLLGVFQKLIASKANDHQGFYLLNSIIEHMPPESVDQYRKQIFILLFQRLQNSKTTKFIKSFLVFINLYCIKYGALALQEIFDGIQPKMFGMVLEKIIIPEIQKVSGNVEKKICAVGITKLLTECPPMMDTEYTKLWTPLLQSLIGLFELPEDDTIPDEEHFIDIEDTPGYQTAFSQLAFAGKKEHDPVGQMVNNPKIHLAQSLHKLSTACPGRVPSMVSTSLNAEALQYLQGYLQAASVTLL
Sequence of UniProt O00571 (O00571 whole entry, looked up): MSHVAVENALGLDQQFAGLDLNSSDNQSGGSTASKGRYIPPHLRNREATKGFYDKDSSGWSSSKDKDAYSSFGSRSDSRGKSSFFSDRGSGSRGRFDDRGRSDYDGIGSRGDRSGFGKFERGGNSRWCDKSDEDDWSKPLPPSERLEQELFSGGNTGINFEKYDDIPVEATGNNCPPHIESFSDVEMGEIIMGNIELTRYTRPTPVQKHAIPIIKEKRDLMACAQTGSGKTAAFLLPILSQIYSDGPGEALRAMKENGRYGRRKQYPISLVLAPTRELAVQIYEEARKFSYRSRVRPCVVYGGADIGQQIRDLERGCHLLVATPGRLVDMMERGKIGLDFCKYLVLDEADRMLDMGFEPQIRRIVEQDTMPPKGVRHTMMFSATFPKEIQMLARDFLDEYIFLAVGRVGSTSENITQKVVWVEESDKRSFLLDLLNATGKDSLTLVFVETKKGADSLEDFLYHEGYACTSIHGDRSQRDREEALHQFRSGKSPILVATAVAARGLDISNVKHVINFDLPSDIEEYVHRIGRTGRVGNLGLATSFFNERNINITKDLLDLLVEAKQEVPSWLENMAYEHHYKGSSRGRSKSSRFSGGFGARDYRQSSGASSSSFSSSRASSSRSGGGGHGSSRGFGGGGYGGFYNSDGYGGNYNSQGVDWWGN
Sequence of UniProt P08311 (P08311 whole entry, looked up): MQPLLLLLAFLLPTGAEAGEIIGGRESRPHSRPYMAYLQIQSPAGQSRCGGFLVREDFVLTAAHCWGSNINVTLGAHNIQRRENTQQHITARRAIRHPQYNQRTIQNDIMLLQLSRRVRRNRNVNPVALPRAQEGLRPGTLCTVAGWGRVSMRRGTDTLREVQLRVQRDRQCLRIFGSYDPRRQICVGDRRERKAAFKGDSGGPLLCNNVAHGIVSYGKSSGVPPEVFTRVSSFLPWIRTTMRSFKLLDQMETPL
Sequence of UniProt Q96GQ7 (Q96GQ7 whole entry, looked up): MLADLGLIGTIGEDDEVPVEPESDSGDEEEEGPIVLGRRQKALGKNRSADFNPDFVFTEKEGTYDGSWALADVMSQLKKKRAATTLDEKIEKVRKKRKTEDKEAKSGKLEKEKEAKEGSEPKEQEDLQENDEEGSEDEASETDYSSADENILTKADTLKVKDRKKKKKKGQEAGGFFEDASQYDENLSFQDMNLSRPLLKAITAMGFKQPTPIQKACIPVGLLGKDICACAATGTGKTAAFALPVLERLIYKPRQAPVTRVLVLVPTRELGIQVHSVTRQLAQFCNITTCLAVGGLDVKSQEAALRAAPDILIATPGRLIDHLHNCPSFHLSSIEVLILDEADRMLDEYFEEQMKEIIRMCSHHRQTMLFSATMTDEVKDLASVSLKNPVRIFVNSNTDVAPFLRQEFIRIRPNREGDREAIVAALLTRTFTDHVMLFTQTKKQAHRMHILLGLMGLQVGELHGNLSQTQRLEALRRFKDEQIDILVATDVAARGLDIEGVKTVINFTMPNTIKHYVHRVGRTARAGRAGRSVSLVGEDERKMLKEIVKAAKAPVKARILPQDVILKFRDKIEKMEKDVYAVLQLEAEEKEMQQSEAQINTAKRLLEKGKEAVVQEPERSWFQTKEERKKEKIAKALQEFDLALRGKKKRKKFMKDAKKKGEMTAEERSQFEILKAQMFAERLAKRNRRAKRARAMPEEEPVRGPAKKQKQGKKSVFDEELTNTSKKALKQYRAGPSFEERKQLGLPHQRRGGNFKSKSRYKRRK
Sequence of UniProt O60716 (O60716 whole entry, looked up): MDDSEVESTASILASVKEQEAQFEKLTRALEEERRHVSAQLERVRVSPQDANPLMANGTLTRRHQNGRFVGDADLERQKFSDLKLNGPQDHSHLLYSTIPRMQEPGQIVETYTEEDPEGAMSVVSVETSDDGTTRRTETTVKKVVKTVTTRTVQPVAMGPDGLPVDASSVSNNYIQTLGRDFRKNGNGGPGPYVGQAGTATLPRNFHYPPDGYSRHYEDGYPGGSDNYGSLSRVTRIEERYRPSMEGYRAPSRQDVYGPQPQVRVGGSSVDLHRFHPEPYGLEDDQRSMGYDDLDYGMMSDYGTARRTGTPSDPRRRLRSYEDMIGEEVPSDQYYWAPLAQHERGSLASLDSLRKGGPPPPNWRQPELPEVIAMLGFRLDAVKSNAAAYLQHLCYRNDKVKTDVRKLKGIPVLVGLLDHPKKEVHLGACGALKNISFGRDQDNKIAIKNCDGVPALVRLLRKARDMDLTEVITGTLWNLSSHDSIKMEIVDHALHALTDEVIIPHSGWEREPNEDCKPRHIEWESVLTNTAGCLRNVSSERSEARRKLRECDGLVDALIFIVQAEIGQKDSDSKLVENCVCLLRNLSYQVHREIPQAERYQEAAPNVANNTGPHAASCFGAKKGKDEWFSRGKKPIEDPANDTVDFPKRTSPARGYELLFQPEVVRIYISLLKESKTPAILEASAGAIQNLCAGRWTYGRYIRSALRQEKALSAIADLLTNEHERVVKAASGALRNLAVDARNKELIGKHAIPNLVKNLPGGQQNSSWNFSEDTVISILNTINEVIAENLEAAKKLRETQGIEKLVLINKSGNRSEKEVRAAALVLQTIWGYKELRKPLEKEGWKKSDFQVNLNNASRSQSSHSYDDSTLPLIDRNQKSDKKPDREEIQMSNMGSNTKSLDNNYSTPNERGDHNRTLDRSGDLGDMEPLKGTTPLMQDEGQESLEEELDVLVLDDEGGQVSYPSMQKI
Sequence of UniProt Q6ICB0 (Q6ICB0 whole entry): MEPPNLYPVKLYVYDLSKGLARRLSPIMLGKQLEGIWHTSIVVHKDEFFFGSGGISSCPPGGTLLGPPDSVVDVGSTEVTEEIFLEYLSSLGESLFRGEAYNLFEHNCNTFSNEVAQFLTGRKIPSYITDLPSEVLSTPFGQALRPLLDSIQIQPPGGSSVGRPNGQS
Sequence of UniProt P62633 (P62633 whole entry, looked up): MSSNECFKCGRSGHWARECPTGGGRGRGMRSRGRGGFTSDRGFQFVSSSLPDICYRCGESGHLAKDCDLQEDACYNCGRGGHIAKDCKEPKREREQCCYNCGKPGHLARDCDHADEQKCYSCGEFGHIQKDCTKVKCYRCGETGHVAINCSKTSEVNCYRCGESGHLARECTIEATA
Sequence of UniProt P21291 (P21291 whole entry, looked up): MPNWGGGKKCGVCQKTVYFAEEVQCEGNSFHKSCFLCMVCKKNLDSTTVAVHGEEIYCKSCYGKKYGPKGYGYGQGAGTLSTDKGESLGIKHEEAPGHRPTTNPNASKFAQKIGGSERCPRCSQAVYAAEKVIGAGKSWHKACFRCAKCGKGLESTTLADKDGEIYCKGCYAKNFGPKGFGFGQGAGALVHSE

Target	probe-labelled cysteine peptide fold change (10 µM)	probe-labelled cysteine peptide fold change (50 µM)
CPVL_Q9H3G5_320_CTEPEDQLYYVK (UniProt Q9H3G5)	-0.128	-0.131
DNMT1_P26358_1476+1478_GVCSCVEAGK (UniProt P26358)	-1.56	< -5
DHX9_Q08211_777_VRPGFCFHLCSR (UniProt Q08211)	-0.231	-0.0284
CTPS2_Q9NRF8_299_ICSIALVGK (UniProt Q9NRF8)	-0.0254	0.193
DDX24_Q9GZR7_599_SLVFANSISCIK (UniProt Q9GZR7)	0.147	0.498
CRABP1_P29762_130_ELANDELILTFGADDVVCTR (UniProt P29762)	0.082	0.307
DENND6A_Q8IWF6_130_VSLHCLLDQFDK (UniProt Q8IWF6)	0.295	1.1
DNAJC7_Q99615_58_AIDMCPK (UniProt Q99615)	0.162	0.0415
CTPS1_P17812_30_SCGLHVTSIK (UniProt P17812)	0.14	0.147
CTSG_P08311_207_AAFKGDSGGPLLCNNVAHGIVSYGK (UniProt P08311)	-0.329	-0.817
DHX9_Q08211_1099_LQISHEAAACITGLR (UniProt Q08211)	0.136	0.171
CNBP_P62633_150_CGETGHVAINCSK (UniProt P62633)	-0.103	0.0483
COMP_P49747_371_GDACDDDIDGDR (UniProt P49747)	-1.61	-0.768
COL15A1_P39059_965_GAIFPIPVRPHCK (UniProt P39059)	-0.0948	0.0369
DGLUCY_Q7Z3D6-2_165_TTVPCVTHAGFCCPLVVTMRPIPK (UniProt Q7Z3D6)	0.017	-0.4
CTNNB1_P35222_520_NLALCPANHAPLR (UniProt P35222)	-0.273	1.23
DDX27_Q96GQ7_259_DICACAATGTGK (UniProt Q96GQ7)	0.0194	-0.0602
DGLUCY_Q7Z3D6_316_GIGHLLCK (UniProt Q7Z3D6)	-0.0414	0.0827
COX17_Q14061_23+24_KPLKPCCACPETK (UniProt Q14061)	-0.321	-2.25
COPA_P53621_1148_KILSACEK (UniProt P53621)	-0.212	-1.12

Target	probe-labelled cysteine peptide fold change (10 µM)	probe-labelled cysteine peptide fold change (50 µM)
CXXC1_Q9P0U4_38_KPDINCFMIGCDNCNEWFHGDCIR (UniProt Q9P0U4)	0.0402	-1.06
COG1_Q8WTW3_625_LCQSLGELCPHLK (UniProt Q8WTW3)	-0.144	-0.347
CSE1L_P55060_344_NLFEDQNTLTSICEK (UniProt P55060)	-0.186	-0.107
CTSZ_Q9UBR2_179_ECHAIR (UniProt Q9UBR2)	0.892	2.23
DDX3X_O00571_128_WCDKSDEDDWSK (UniProt O00571)	-0.303	-1.35
DCXR_Q7Z4W1_58_ECPGIEPVCVDLGDWEATER (UniProt Q7Z4W1)	0.125	0.231
DENND4A_Q7Z401_35_PLEEEIHFNDACHK (UniProt Q7Z401)	-0.0984	-0.131
DBR1_Q9UK59_347_VPCNFSVTAACYDPSKPQTQMQLIHR (UniProt Q9UK59)	-0.109	-0.299
CMTR1_Q8N1G2_794_DSTFDLPADSIAPFHICYYGR (UniProt Q8N1G2)	0.205	0.653
DESI1_Q6ICB0_108_GEAYNLFEHNCNTFSNEVAQFLTGR (UniProt Q6ICB0)	-0.076	-1.61
DECR1_Q16698_86_GMTTLLSSLGAQCVIASR (UniProt Q16698)	0.251	0.213
DHX57_Q6P158_644_LLYCTTGVLLR<|>DHX29_Q7Z478_678_LLYCTTGVLLR (UniProt Q7Z478+Q6P158)	-0.0914	0.172
CROT_Q9UKG9_166_MLFSTCK (UniProt Q9UKG9)	-0.0518	-0.0687
DNAJC7_Q99615_175_ALEFAPACHR (UniProt Q99615)	-0.118	-0.577
CSRP1_P21291_167_GLESTTLADKDGEIYCK (UniProt P21291)	-0.0814	-1.06
CTNND1_O60716_618_YQEAAPNVANNTGPHAASCFGAK (UniProt O60716)	-0.274	-0.78
CPPED1_Q9BRF8_88_FFVLCGDLIHAMPGKPWR (UniProt Q9BRF8)	-0.0653	-0.191
DENND3_A2RUS2_499_LTDTAGCR (UniProt A2RUS2)	-0.198	-0.918
DDX39A_O00148_62_AIVDCGFEHPSEVQHECIPQAILGMDVLCQAK (UniProt O00148)	0.144	0.0705
